Assay results as given in PubChem BioAssay AID1529 (NMMLSC, 2009).
In all, about 290,000 compounds went through this assay and about 4,200 (1.4%) were called active. What follows is part of a selection rich in actives, with near analogues and random picks from the rest. A number with no mark means an inactive call.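 Rule for the calls: active = binding response more than 3 SD above or below the average of its plate-row segment, actives on both sides; inconclusive = wells at one plate position flagged as instrument error; inactive = the rest.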

The compounds below were run against Mitogen-activated protein kinase kinase kinase 3 (Homo sapiens) (UniProt Q99759) (assay: modulators of MEKK3-MEK5 PB1 binding, primary screen, biochemical, wildtype MEKK3, multiplex bead flow cytometry, Alexa488-MEK5 (AID 1529;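 note: Alexa488 bead fluorescence after subtracting the streptavidin-only scavenger bead signal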)). Details: bead-based flow cytometry, Alexa488-MEK5 binding to MEKK3; at 10 µM; actives lie on both sides; 0 = blocked by unlabeled MEK5, 100 = vehicle.
Chain of Mitogen-activated protein kinase kinase kinase 3 (Homo sapiens) (Q99759 whole entry, looked up): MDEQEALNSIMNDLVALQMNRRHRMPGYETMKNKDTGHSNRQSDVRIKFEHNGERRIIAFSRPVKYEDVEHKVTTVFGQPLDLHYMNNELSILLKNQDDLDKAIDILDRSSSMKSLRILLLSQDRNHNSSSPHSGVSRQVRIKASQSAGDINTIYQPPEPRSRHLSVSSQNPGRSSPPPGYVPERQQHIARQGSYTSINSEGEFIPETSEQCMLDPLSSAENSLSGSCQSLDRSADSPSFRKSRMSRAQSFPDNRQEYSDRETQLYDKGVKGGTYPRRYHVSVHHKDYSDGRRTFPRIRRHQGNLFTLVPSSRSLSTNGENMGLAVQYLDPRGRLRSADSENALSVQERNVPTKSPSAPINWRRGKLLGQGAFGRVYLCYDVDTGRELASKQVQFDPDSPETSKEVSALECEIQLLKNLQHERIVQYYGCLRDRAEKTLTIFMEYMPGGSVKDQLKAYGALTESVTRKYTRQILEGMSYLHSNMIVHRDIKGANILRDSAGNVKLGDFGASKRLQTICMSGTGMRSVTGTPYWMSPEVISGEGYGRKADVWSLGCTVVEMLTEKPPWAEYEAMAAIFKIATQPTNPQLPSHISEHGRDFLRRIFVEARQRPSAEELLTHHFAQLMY

Row | Structure (SMILES) | binding response (% of control)
1 | CCOC(=O)C[C@H]1c2ccc(C(F)(F)F)cc2S(=O)(=O)N1c1ccccc1 | 95%
2 | CCCCCc1c(C)nc(N2CCN(Cc3ccc4c(c3)OCO4)CC2)[nH]c1=O | 98%
3 | CCOC(=O)c1c(-c2ccccc2)oc2cc(Br)c(O)c(C=O)c12 | 98%
4 | COc1cc2cc(C(=O)N/N=C/c3cccc(OC)c3OC)[nH]c2cc1OC | 94%
5 | O=C(Nc1cccc(NC(=O)c2cccc(F)c2)c1)c1ccccc1 | 101%
6 | CCc1nnc(NC(=O)CCN(c2ccc(C)cc2)S(=O)(=O)c2ccccc2)s1 | 108%
7 | Cc1nonc1C1CCCN1Cc1nc(-c2ccc(F)cc2F)oc1C (stereo unspecified) | 85%
8 | O=C(Cn1cc(C(=O)C2CC2)c2ccccc21)Nc1ccccc1Cl | 99%
9 | COc1ccc(C(=O)NC(=S)NNC(=O)c2c(-c3ccccc3)noc2C)cc1 | 134% (active)
10 | CC1=NN(C(=O)CCCc2ccccc2)C(O)(C(F)(F)F)C1 (stereo unspecified) | 108%
11 | COc1ccccc1N=C(C)C1=C(O)COC1=O | 81% [inhibitor] (active)
12 | COC(=O)c1ccc(N2CCOCC2)c(NC(=O)c2ccc(Br)o2)c1 | 101%
13 | Cc1ccccc1-n1c(C)cc(/C=C2\NC(=O)NC2=O)c1C | 57%
14 | CNC(C)C#Cc1ccc2sc3cc(OC)c(OC)cc3c(=O)c2c1 (stereo unspecified) | 110%
15 | Cc1cc(C)c2nc(N(CCN(C)C)C(=O)/C=C/c3cccs3)sc2c1 | 101%
16 | Cc1ncc(CC(=O)n2cc(C(=O)c3cc(Cl)ccc3O)cn2)s1 | 109%
17 | Cc1ccc(CNC(=O)C2CCCN2S(=O)(=O)c2ccc3c(c2)C(C)(C)C(=O)N3C)cc1 (stereo unspecified) | 104%
18 | O=C(NCc1ccco1)c1ccc(Cn2c(=O)c3sccc3n(Cc3ccc(F)cc3)c2=O)cc1 | 115%
19 | COc1ccc(N2CCN(C(=O)CN3C(=O)COc4ccccc43)CC2)cc1 | 101%
20 | COC(=O)c1sc(C(F)(F)F)c(-c2ccccc2)c1S(=O)(=O)N(C)C | 106%
21 | CCOC(=O)CNC(=O)CSc1nc2cccnc2n1CC | 127% (active)

Row | Structure (SMILES) | binding response (% of control)
22 | CCO[C@H]1OC(C(=O)N2CCCCCCC2)=C[C@@H](c2ccc(C(F)(F)F)cc2)[C@@H]1CCCO | 107%
23 | CC(=O)N1CCN(S(=O)(=O)c2ccc(C)c([N+](=O)[O-])c2)C1C(C)C (stereo unspecified) | 128% (active)
24 | C=CCOc1cccc(C2NC(=O)c3ccccc3O2)c1 (stereo unspecified) | 91%
25 | COc1cc(S(=O)(=O)Nc2ncn[nH]2)ccc1Cl | 102%
26 | OCc1ccc(OCCCOc2cccc3cccnc23)cc1 | 106%
27 | Oc1ccc(Br)cc1/C=N/Nc1ccccn1 | 99%
28 | COc1ccc(CCn2c(NN=C3CCCC3)nc3c2c(=O)[nH]c(=O)n3C)cc1 | 44% [inhibitor] (active)
29 | O=C(NC(=S)Nc1ccc(Cl)cc1Cl)C1CC1 | 100%
30 | Cc1ccc(CNC(=O)Cn2c(=O)c3sccc3n(Cc3cccc([N+](=O)[O-])c3)c2=O)cc1 | 141% (active)
31 | COc1ccc(OC)c(/C(C)=N\NC(=O)c2cc3cc(Cl)ccc3n2C)c1 | 103%
32 | CCOCCCN(C)C1CCN(C(=O)c2oc3ccccc3c2NC(=O)COc2cccc(C)c2)CC1 | 105%
33 | COc1ccc2nc(Nc3nc4cc5c(cc4s3)OCCO5)sc2c1 | 137% (active)
34 | C=CCN1C(=NC(=O)COc2ccccc2)SC2CS(=O)(=O)CC21 (stereo unspecified) | 102%
35 | Cc1ccnc(N2CCCC(C(=O)NC3CC3)C2)n1 (stereo unspecified) | 100%
36 | Cc1ccc(CC2C(=O)N(c3ccc(F)cc3)C(=O)C2C)cc1 (stereo unspecified) | 99%
37 | CC1(c2ccc3ccccc3c2)NC(=O)NC1=O (stereo unspecified) | 106%
38 | C=C(C)C1CC=C(C)/C(=N\NC(=O)CNc2ccccc2OC)C1 (stereo unspecified) | 128% (active)
39 | CCOC(=O)c1ccc(Nc2cc3ccccc3c(=O)[nH]2)cc1 | 100%
40 | O=C(CSc1n[nH]c(=O)n1-c1ccccc1)Nc1ccccc1C(F)(F)F | 102%
41 | O=C(NC(Cc1c[nH]c2ccccc12)C(=O)O)/C(=C/c1ccco1)NC(=O)c1ccccc1 (stereo unspecified) | 101%
42 | COc1cccc(NC(=O)[C@H](Cc2c[nH]c3ccccc23)NC(=O)[C@@H]2Cc3ccccc3CN2)c1 | 101%

Row | Structure (SMILES) | binding response (% of control)
43 | C/C=C/c1ccc(OCCCCN2CCC(C)CC2)c(OC)c1 | 69% [inhibitor] (active)
44 | COc1ccccc1Nc1ncc(C(C)=O)c(C)n1 | 104%
45 | O=c1c2ccccc2c(-c2ccc(Br)cc2)nn1Cc1ccccc1 | 109%
46 | COc1cc([N+](=O)[O-])ccc1NC(=O)CN1CCCC1 | 104%
47 | CCOc1ccc(CN2CCN(Cc3c[nH]c4ccccc34)CC2)cc1 | 99%
48 | COc1ccccc1Cc1nc(-c2ccc(C)cc2)no1 | 101%
49 | CCCn1nnnc1NCc1ccc(OC)cc1 | 111%
50 | CCCC/S(C)=N/S(=O)(=O)c1ccc(C)cc1 (stereo unspecified) | 100%
51 | O=C1CCN(CCCc2ccccc2)CCN1CCO | 101%
52 | COc1cccc(OCC(=O)NNC(=O)c2cnccn2)c1 | 2% [inhibitor] (active)
53 | CN(CCNC(=O)c1cc2c(-c3ccccc3F)nn(C)c2s1)C1CCCCC1 | 108%
54 | COCOc1cc(O)c(C(=O)/C=C/c2ccc(OCOC)c(OCOC)c2)c(OCOC)c1 | 104%
55 | CC(C)(C)NC(=O)c1ccc(Cn2cc(C(F)(F)F)ccc2=O)cc1 | 100%
56 | O=C(O)/C(=C/c1cccnc1)NC(=O)c1ccccc1 | 156% (active)
57 | CC(=O)N(C)c1ccc(NC(=O)C(F)(F)F)cc1 | 2% [inhibitor] (active)
58 | COc1ccc(-c2noc(COc3ccc(Cl)c(C)c3)n2)cc1 | 102%
59 | Cc1ccc(CC2CC(=O)N(c3cc(C)ccc3C)C2=O)cc1 (stereo unspecified) | 101%
60 | Cc1c(C)n(Cc2ccc(Cl)cc2)c2ccc(C(=O)NCCCN3CCOCC3)cc12 | 106%
61 | CCOC(=O)c1ccc(NC(=O)c2c(N)n(C)c(=O)[nH]c2=O)cc1 | 89%
